Results published in PubChem BioAssay AID1851 (National Center for Advancing Translational Sciences (NCATS), 2009).
About 2,600 (16%) of roughly 16,000 compounds were called active. About 20% were inconclusive and are not listed. Calls come from the whole dose curve; as a rule, active = well fitted curve in the direction sought with a large enough effect; inconclusive = small, poorly fitted or top-dose-only effect, or effect the other way; inactive = no such curve, though single readings can be large or run the other way. A selection follows.

target: Cytochrome P450 2D6 (Homo sapiens) (UniProt P10635); assay: Cytochrome panel assay with activity outcomes; conditions: recombinant CYP, pro-luciferin dealkylation, luminescence, p450-cyp2d6; series mostly up to 57.1 µM; activity, negative = inhibition: at the top concentration
Procedure: The P450 gene superfamily is involved in the metabolism and clearance of xenobiotics. This assay used various human CYP P450 isozymes to measure the dealkylation of various pro-luciferin substrates to luciferin. The luciferin is then measured by luminescence after the addition of a luciferase detection reagent. Pro-luciferin substrate concentration in the assay was equal to its KM for its CYP P450 isozyme. Inhibitors and some substrates limit the production of luciferin, and decrease measured luminescence.
NCGC Assay Protocol Summary:
1, Reagent, 2 uL, Isozyme and Pro-Luciferin
2, Library compounds, 23 nl, 40 uM to 0.24 nM dilution series
3, Controls, 23 nl, Isozyme specific inhibitor
4, Reagent, 2 uL, NADPH regeneration solution
5, Incubation time, 60 min, Isozyme specific temperature
6, Reagent, 4ul, Detection reagent
7, Incubation time, 20 min, Isozyme specific temperature
8, Detection, 1 sec, ViewLux luminescent read
The luciferase-based P450-GloTM Screening Systems were obtained from Promega (Madison, WI) for CYP 1A2 (V9770), CYP 2C9 (V9790), CYP2 C19 (V9880), CYP 2D6 (V9890), and CYP 3A4 Luciferin-PPXE (V9910) and were adapted for 1,536-well microplates and an automated protocol. The control compounds furafylline for 1A2 (F124), sulfaphenazole for CYP 2C9 (S0758), ketoconazole for CYP 2C19 (K1003), quinidine for 2D6 (Q3625), and ketoconazole for 3A4 (K1003) were purchased from Sigma Aldrich (St. Louis, MO). Recombinant P450 enzymes were obtained from baculovirus constructs expressed in insect cells (BD/Gentest).
Medium-binding white solid Kalypsys plates used. Mixtures kept on ice. 1A2: 10 nM 1A2, 100 uM Luc-ME, 100 mM KPO4; 2C9: 10 nM 2C9, 100 uM Luc-H, 25 mM KPO4; 2C19: 5 nM 2C19, 10 uM Luc-H EGE, 50 mM KPO4; 2D6: 5 nM 2D6, 30 uM Luc-ME EGE, 100 mM KPO4; 3A4: 10 nM, 25 uM Luc-PPXE. All amounts are reflected in their final concentration, working concentration is 2x.
NADPH regeneration solution: 1.3 mM NADP+, 3.3 mM glucose-6-phosphate, 3.3 mM MgCl2, 0.4 U/mL glucose-6-phosphate dehydrogenase for all isozymes, 200 mM KPO4 for 3A4. Mixture prepared at RT but kept on ice during automated run.
RT incubation in auxilliary plate hotel for 1A2, 2D6, and 3A4; 37C for 2C9 and 2C19.
Keywords: P450, CYP1A2, CYP2C19, CYP2C9, CYP2D6, CYP3A4, Luciferase, MLSMR, MLSCN, NIH Roadmap, qHTS, NCGC
% is set by controls: 0 for no effect and ±100 for the full control effect.

Cytochrome P450 2D6 (Homo sapiens), sequence (P10635 whole entry, looked up): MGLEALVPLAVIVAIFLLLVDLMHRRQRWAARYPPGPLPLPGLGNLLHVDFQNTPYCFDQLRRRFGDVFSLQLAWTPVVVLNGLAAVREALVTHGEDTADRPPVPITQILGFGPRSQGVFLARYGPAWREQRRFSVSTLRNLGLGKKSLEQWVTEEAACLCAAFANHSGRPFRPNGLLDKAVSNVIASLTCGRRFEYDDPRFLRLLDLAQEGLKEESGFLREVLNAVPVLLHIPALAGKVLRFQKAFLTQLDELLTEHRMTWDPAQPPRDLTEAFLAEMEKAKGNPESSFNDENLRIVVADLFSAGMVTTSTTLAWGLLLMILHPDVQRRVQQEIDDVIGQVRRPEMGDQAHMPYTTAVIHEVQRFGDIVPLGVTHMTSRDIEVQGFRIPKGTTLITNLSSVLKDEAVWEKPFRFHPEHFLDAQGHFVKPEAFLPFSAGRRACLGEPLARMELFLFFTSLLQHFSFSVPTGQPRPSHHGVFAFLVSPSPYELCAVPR

SMILES | activity, negative = inhibition | AC50
Cn1c(=O)cc(OCCCC(=O)N2CCN(c3ccccc3)CC2)c2ccccc21 | -13.9% (inactive) | –
CC(C)=NO[C@@H](C)c1cc(-c2c(C)cc(C)cc2C)no1 | -6.21% [at 11.4 µM] (inactive) | –
CNC(=O)COC(=O)c1cc2c(C)nn(-c3ccc(F)cc3)c2s1 | -18.4% (inactive) | –
Cc1onc(C(=O)/C=C/N(C)C)c1C(=O)Nc1nccs1 | -1.61% (inactive) | –
O=C(Nc1cc2c(oc1=O)CCCC2=O)c1ccc(Cl)cc1 | -15% (inactive) | –
O=S(=O)(c1ccccc1)N1CCC2(CCCN(c3ccccn3)C2)CC1 | – | 12.6 µM (active)
Cc1cc(C)cc(Oc2nn[nH]n2)c1 | 2.45% (inactive) | –
Cc1ccccc1OCC(O)Cn1c2ccccc2c2ccccc21 (stereo unspecified) | – | 0.891 µM (active)
CCN1CCCC1CNC(=O)C(=O)Nc1ccc(OC)cc1 (stereo unspecified) | -29.4% (inactive) | –
N[C@H](CCC(=O)NCC(=O)O)C(=O)O | 6.41% (inactive) | –
CN[C@H](CC(=O)O)C(=O)O | 5.67% (inactive) | –
Cc1cc2ccccc2c[n+]1CC(O)C[n+]1cc2ccccc2cc1C | – | 0.0251 µM (active)
O=C(NCc1ccccn1)C1CC(c2ccc(Cl)c(Cl)c2)=NO1 (stereo unspecified) | -12.1% (inactive) | –
COC(=O)N1CCC2(CC1)CN(c1ccccc1)C2 | -4.45% (inactive) | –
O=C1[C@H]2[C@H]3[C@H](O)[C@H](O)C/C(=N/OC[C@@H](O)COCc4ccco4)[C@@H]3CC[C@@H]2C(=O)N1Cc1ccc2c(c1)OCO2 | 0.398% [at 11.4 µM] (inactive) | –
CCCC(=O)Nc1nc2n(n1)C(c1ccccc1)CC(=O)N2 (stereo unspecified) | 22.6% (inactive) | –
Cc1cccc(OCC(=O)N/N=C\C=C\c2ccc3c(c2)OCO3)c1C | -10.2% (inactive) | –
COc1cnc(-c2ccccn2)nc1Sc1c(Cl)cccc1Cl | -25% (inactive) | –
CCCCCCCCN[C@@H](C)[C@H](O)c1ccc(SC(C)C)cc1 | – | 1 µM (active)
CCOC(=O)c1cn(-c2nc(-c3ccc(Cl)cc3)cs2)c2c(F)c(N3CC(C)OC(C)C3)c(F)cc2c1=O (stereo unspecified) | -6.02% (inactive) | –
CCOc1ccccc1Oc1c(C)oc2cc(OC(=O)c3ccco3)ccc2c1=O | -2.7% (inactive) | –
O=C(Nc1ccccc1)N(Cc1ccccc1)CC(O)C(F)(F)F (stereo unspecified) | -12.8% (inactive) | –
O=C(c1ccc2c(=O)n(Cc3ccco3)c(=S)[nH]c2c1)N1CCN(c2ccccc2)CC1 | -19.2% (inactive) | –
O=C(c1ccc(-c2nnc(Nc3ccccc3)c3ccccc23)cc1)N1C[C@H]2C[C@H](C1)c1cccc(=O)n1C2 | -7.8% (inactive) | –
O=C(c1cnccn1)N1CCC2(CC1)CCN(C(c1ccccc1)c1ccccc1)CC2 | – | 3.98 µM (active)
Cc1cc(C)nc(NC(=O)c2cccc([N+](=O)[O-])c2C)n1 | -26% (inactive) | –

SMILES | activity, negative = inhibition | AC50
CCOC(=O)C(C)Sc1nnc(CNC(=O)c2ccc(OC)cc2)n1C1CCCCC1 (stereo unspecified) | -5.97% (inactive) | –
CCc1ccccc1OC[C@@H](O)CN[C@H]1CCCc2ccccc21 | 5.6% (inactive) | –
COc1ccc2[nH]cc(CCNc3cc(-c4ccoc4)ncn3)c2c1 | – | 12.6 µM (active)
COc1ccccc1C(=O)N/C(=C/c1ccc(Br)cc1)C(=O)NCC(=O)O | -11.1% (inactive) | –
COc1cc(Br)cc2cc(C(=O)NCC3CCCO3)c(=O)oc12 (stereo unspecified) | -18.9% (inactive) | –
CSc1nc(C)c(CCOC(=O)c2ccccc2)c(=O)[nH]1 | -10.1% (inactive) | –
Cc1cc(C)c2c(-n3cccc3)n[nH]c2n1 | – | 25.1 µM (active)
CCS(=O)(=O)N1CCC(C(=O)NCCCOC)CC1 | -5% (inactive) | –
CC(=O)C1C(c2ccccc2OC(F)F)NC(=O)NC1(O)C(F)(F)F (stereo unspecified) | -3.96% (inactive) | –
COc1ccc2c(=O)c(-c3ccccc3)c(C)oc2c1 | 1.82% (inactive) | –
CCCc1nc(SCC(=O)NNC(=O)C2CCCCC2)c2ccccc2n1 | 7.9% (inactive) | –
Cc1ccc(CS(=O)(=O)CCC(=O)NCc2cccs2)cc1 | – | 11.2 µM (active)
FC(F)(F)c1ccc(/C=N/N2CCN(Cc3cccc4ccccc34)CC2)cc1 | -19.8% (inactive) | –
O=c1c(-c2cccc(F)c2)nc2cncnc2n1C1CC1 | -4.2% (inactive) | –
COC(=O)C(NC(=O)c1ccc(Cl)cc1)(Nc1nc(C)cs1)C(F)(F)F (stereo unspecified) | -25.8% (inactive) | –
CCC(=O)NC(=S)Nc1ccc(S(=O)(=O)NC(C)=O)cc1 | 21.6% (inactive) | –
CN(C)c1ccc(-c2nccc(Nc3ccc(F)cc3)n2)cc1 | – | 20 µM (active)
CCC(=O)Nc1ccc(NC(=O)CSc2nnnn2-c2cccnc2)cc1C | -3.22% (inactive) | –
c1ccc(-c2csc3ncn4cnnc4c23)cc1 | 16.6% (inactive) | –
CCNc1ncc2ncc(=O)n(C3CC3)c2n1 | -4.43% (inactive) | –
CC(=O)N1CCC2(CC1)CN(C(c1ccccc1)c1ccccc1)C2 | 13.1% (inactive) | –
O=C1N=C(N2CCOCC2)S/C1=C/c1cccs1 | -3.07% (inactive) | –
O=C(NCc1ccco1)c1cc(C(=O)C2CCCCC2)c[nH]1 | -6.41% (inactive) | –
CCCC[C@H]1C[C@@H]1[C@@H]1N(P(=O)(c2ccccc2)c2ccccc2)C[C@@](O)(c2ccccc2)CC12CC2 | – | 15.8 µM (active)
O=C(c1cc(C(F)(F)F)cc(C(F)(F)F)c1)N1CCC2(CC1)CN(c1ccncc1)C2 | -15.3% (inactive) | –
